Compound activity (PubChem BioAssay)
aSyn UTR act: Activators working through SNCA 5'UTR binding (MLPCN). alpha-synuclein 5'UTR reporter, activators screen. activity score, % (tested at 7.5 µM), hits read low. actives 7.1% (n = 300,000); in the data active means activity score below about -60%
The depositor's hits bear a star. The list is a sample of the results.

SMILES	aSyn UTR act
O=C1c2ccccc2C(=O)c2c1oc(C(F)(F)F)c2C(=O)c1ccccc1	101
COc1ccccc1NC(=O)Nc1ccc2c(c1)OCCO2	-131*
O=C(Nc1ccc2c(c1)OCO2)C1COc2ccccc2O1 (configuration not stated)	-177*
O=[N+]([O-])c1ccc(-c2csc(N3CCCCCC3)n2)cc1	-78*
NNC(=O)c1nn(-c2ccccc2)cc1O	83
O=C(CC(=O)c1cc(Cl)ccc1O)c1ccccc1	-99*
CCOC(=O)c1sc(NC(=S)NC(=O)CC(C)C)cc1C	-102*
COc1ccc2nc(NC(=O)Nc3cccc4ccccc34)sc2c1	-103*
Cc1ccc(NC(=S)NC(=O)c2ccc(Br)o2)c(C)c1	-181*
O=C1c2ccccc2-c2nc3ccccc3cc21	-114*
CSc1nc2ccc(NC(=O)c3ccc(=O)n(C)n3)cc2s1	-70*
COc1ccccc1CC(=O)c1ccc(OCc2ccccc2)cc1	-73*
CCNC(=O)CCCOc1ccc(Cl)cc1Cl	-82*
COc1cc(/C=C(/C#N)C(=O)Nc2ccccc2)c(Br)cc1OCc1ccc(C(=O)O)cc1	-67*
Cc1ccc(-c2ccc(NC(=O)C3C4C=CC(C4)C3C(=O)O)cc2)o1 (configuration not stated)	-181*
O=C(/C=C/Nc1ccccc1C(=O)O)c1cccs1	-72*
CCOc1ccc(OCCn2nnc3ccccc3c2=O)cc1	-121*
Oc1[nH]c2ccccc2c1N=Nc1cccc(Cl)c1	-87*
CC(=Nc1ccccc1)C1=C(O)CSC1=O	-95*
CCN1CCN(C(=O)c2cc(COc3ccc(C(C)=O)cc3OC)on2)CC1	-146*
Oc1ccc(/C=N/NC(=S)Nc2cccnc2)cc1O	-141*
C=CCn1c(=O)c(C(=O)Nc2ccc(C)cc2)c(O)c2ccccc21	-76*
CCOc1ccc(NC(=O)C(c2ccccn2)N(C(=O)CCl)c2ccc(OC)cc2)cc1 (configuration not stated)	-161*
CC1CCCCN1C(=O)CSc1nnc(-c2ccco2)o1 (configuration not stated)	-136*
COC(=O)N/N=C\c1ccccc1OC/C=C/c1ccccc1	-123*
SMILES	aSyn UTR act
CCC1CCc2c(sc(NC(=O)c3cccnc3)c2C(N)=O)C1 (configuration not stated)	-99*
CC(C)(O)C(=O)N/N=C\c1ccc(OC/C=C/c2ccccc2)cc1	-96*
CC(C)c1cc2c(c(O)c1O)[C@@]13CCCC(C)(C)C1CC2OC3=O (some centres not stated)	-126*
O=C(N/N=C/c1ccc(Cl)cc1)Nc1ccccc1	-170*
CC1(C)CC(=O)c2sc(NC(=O)c3ccc4ncsc4c3)nc2C1	-77*
Cc1ccc(-c2ccc(SCC(=O)Nc3ccc4c(c3)OCCO4)nn2)cc1	-98*
COCCCNC(=O)c1ccc(Cn2c(=O)c3ccccc3n(Cc3ccccc3C#N)c2=O)cc1	55
CCCCCCOC(=O)c1ccc(N)cc1	-114*
c1ccc2[nH]c(-c3cscn3)nc2c1	-99*
N/C(=N\OC(=O)c1ccc(Cl)cc1Cl)c1ccncc1	-112*
CN(C)c1ccc(-c2nc3ccccc3n2C)cc1	61
Cc1c2cnn(CC(=O)NC3CCCC3)c(=O)c2c(C)n1Cc1ccccc1	-100*
O=C(Nc1ccc(Cl)cc1)Nc1ccccc1Sc1ncc([N+](=O)[O-])s1	-90*
O=C(Nc1ccc(Cl)cc1)c1ccc2ncsc2c1	-227*
Cc1ccc(-n2c(N)c(C(=O)Nc3c(C)n(C)n(-c4ccccc4)c3=O)c3nc4ccccc4nc32)cc1C	74
COc1ccc(-c2nsc(SCC(=O)Nc3ccc4c(c3)OCO4)n2)cc1	-109*
Cc1occc1C(=O)N=Nc1c(O)[nH]c2ccc(Br)cc12	-237*
S=C(NCCc1ccccc1)NC1CCCCCC1	-114*
CCOC(=O)c1ccc2c(c1)NCc1cccc(OC)c1O2	-129*
Cc1ccc(-n2nnnc2CNC(=O)c2ccc([N+](=O)[O-])o2)cc1C	-98*
O=C(CC(Nc1ccccc1Cl)C(=O)O)c1ccccc1 (configuration not stated)	-94*
CCCc1cc(C(=O)NC2CCCCC2)no1	-146*
Nc1ccc(-n2cnc3cc([N+](=O)[O-])ccc32)cc1	-66*
COc1ccc(C(=O)Nc2ccc3c(c2)OCCO3)cc1Br	-255*
COc1cc(O)c2c(=O)c3c(OC)c(O)ccc3oc2c1	-78*
SMILES	aSyn UTR act
O=C(O)c1ccc(N/N=C/c2ccc3c(c2)OCO3)cc1	94
CCNC(=O)O/N=C(\C)c1sc(-c2ccccc2)nc1C	-134*
Fc1ccc(/C=N/Nc2cc(N3CCOCC3)ncn2)cc1	-88*
CCc1ccc(/C=N/NC(=O)c2cc(-c3ccncc3)nc3ccccc23)s1	83
COc1cc(/C=C(\C#N)c2nc3ccccc3[nH]2)ccc1Oc1ccc([N+](=O)[O-])cn1	-104*
COCC1CCN(Cc2nc(-c3cccs3)no2)C1 (configuration not stated)	-72*
CCOc1ccc(OCc2ccc(C(=O)NC(C)(C)C)o2)cc1	-70*
CSc1cccc(NCc2ccc([N+](=O)[O-])cc2)c1	-63*
Cc1csc2nc(NC(=O)c3ccccc3)sc(=O)c12	-97*
O=C(/C=C/c1ccc(O)c(O)c1)c1ccccc1O	-293*
CC1Cc2ccccc2N1C(=O)Cc1cccs1 (configuration not stated)	38
Cc1nn(-c2ccccc2)cc1C(=S)Nc1ccccc1	-171*
O=C(N/N=C/c1ccc(Cl)cc1)c1ccc2c(c1)OCO2	-396*
Cc1[nH]c2ccccc2c1/C=C/c1nc2ccccc2c(=O)n1CCO	-62*
O=C(CSc1nnnn1C1CCCC1)c1ccc2c(c1)OCCO2	-102*
CC(C)(C)c1ccc(NC(=O)c2c(F)cccc2Cl)cc1	-101*
CCC(=O)Oc1ccc(NC(=O)CSCc2ccccc2)cc1	-106*
O=[N+]([O-])c1cc(Cl)ccc1-c1nc(-c2ccccc2)no1	-181*
CCn1c(CCc2ccccc2)nc2ccccc21	-76*
COc1ccc(Nc2nc(N)nc(CSc3nccn3C)n2)cc1	-87*
O=C(Nc1cccc(C(=O)Nc2ccc(Br)cc2)c1)c1ccccc1	-111*
Cc1ccc(NC(=S)/C(=C(\[O-])c2ccc(C)c([N+](=O)[O-])c2)[n+]2ccccc2)cc1C	-158*
CC(Sc1nnc(-c2cccnc2)n1-c1ccccc1)C(=O)NCc1ccc2c(c1)OCO2 (configuration not stated)	-71*
CCOC(=O)c1c(C)oc2c1cc(O)c1ccccc12	-104*
CN=Cc1cc(-c2ccccc2)sc1O	-100*
SMILES	aSyn UTR act
C/C(=N/NC(=O)c1cccc(N2CCCC2=O)c1)c1ccncc1	-166*
Clc1ccccc1-c1nnc(-c2ccccc2Cl)o1	-158*
CC(C)(C)C(=O)/C=C(N)/C=C/c1ccccc1	-76*
Cn1cccc1C(=O)OCC(=O)Nc1ccc2c(c1)OCO2	-101*
CN(c1ccccc1)S(=O)(=O)c1cc(C(=O)OCC(N)=O)ccc1Cl	-85*
O=[N+]([O-])c1ccccc1/C=C/c1ccc2ccccc2n1	-138*
Cc1ccn2c(C(=O)c3ccc(Cl)cc3)cnc2c1	-81*
CN1CCN(c2nc(-c3ccc(Cl)s3)cs2)CC1	-84*
CCC(C)(C)C1CCC(=NNC(=O)c2ccoc2C)CC1 (configuration not stated)	-112*
Fc1ccc(-c2cn3cc(C(F)(F)F)cc(Cl)c3n2)cc1	-101*
CC1=NN(c2ccccc2)C(=O)/C1=C\c1cn(CCC#N)nc1-c1ccc(Cl)cc1	-85*
CCOC(=O)CN1C(=O)S/C(=C/c2cc(C)n(-c3ccccn3)c2C)C1=O	-150*
